Results reported in PubChem BioAssay (NCATS).
Inconclusive results are not listed. Active and inactive are the calls of the source. Calls follow the shape of the dose curve; as a rule, active = well fitted inhibition curve with a large enough effect; inconclusive = small, poorly fitted or top-dose-only effect; inactive = flat fitted curve, though single readings scatter.

What was measured:
Assay in all cases: qHTS profiling for inhibitors of Plasmodium falciparum proliferation (AID 504749); also: nearly all actives have a fitted effect of over 60% in size
Conditions in all cases: P. falciparum in erythrocytes, SYBR Green DNA, 72 h; series mostly up to 28.7 µM
[1] = tested on: DIV17
Procedure, shortened: (§1)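 Readout was DNA-dye fluorescence from lysed cultures, ex 485/em 535 nm. Parasitized red cells had grown 72 h with compound; data scaled between 0.29 uM artemisinin and DMSO wells and corrected using vehicle-only plates.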

[2] = tested on: DIV30
Procedure, shortened: as §1

[3] = tested on: Dd2
Procedure, shortened: as §1

[4] = tested on: ECU
Procedure, shortened: as §1

[5] = tested on: FAB9
Procedure, shortened: as §1

[6] = tested on: GB4
Procedure, shortened: as §1

[7] = tested on: HB3
Procedure, shortened: as §1

[8] = tested on: ICS
Procedure, shortened: as §1

[9] = tested on: JCK
Procedure, shortened: as §1

[10] = tested on: N140
Procedure, shortened: as §1

[11] = tested on: P93_24
Procedure, shortened: as §1

[12] = tested on: P94_40
Procedure, shortened: as §1

[13] = tested on: PAD
Procedure, shortened: as §1

[14] = tested on: PC15
Procedure, shortened: as §1

[15] = tested on: PC26
Procedure, shortened: as §1

[16] = tested on: PC49
Procedure, shortened: as §1

[17] = tested on: SC27B
Procedure, shortened: as §1

[18] = tested on: TAB109
Procedure, shortened: as §1

[19] = tested on: TAB113
Procedure, shortened: as §1

[20] = tested on: TAB165
Procedure, shortened: as §1

Measured: Potency
Potency is read from the fitted curve at half-maximal effect.

Cc1cc(C(=O)NNCc2ccccc2)no1
inactive: all assays above

CC1=CCC(C(C)(C)O)CC1 (stereo not given)
inactive: all assays above

CCCCC(C)(O)C/C=C/[C@H]1[C@H](O)CC(=O)[C@@H]1CCCCCCC(=O)OC (stereo not given in full)
inactive: all assays above

CC[N+](C)(C)Cc1ccccc1Br
inactive: all assays above

CC1=C(/C=C/C(C)=C/C=C/C(C)=C/C=C/C=C(C)/C=C/C=C(C)/C=C/C2=C(C)CCCC2(C)C)C(C)(C)CCC1
inactive: all assays above

C#CCOc1ccc2c(C)cc(=O)oc2c1
inactive: all assays above

C[C@]12O[C@H](C[C@]1(O)CO)n1c3ccccc3c3c4c(c5c6ccccc6n2c5c31)CNC4=O
active: [1] 135 nM | [2] 269 nM | [3] 355 nM | [4] 398 nM | [5] 2 µM | [6] 269 nM | [7] 447 nM | [8] 112 nM | [9] 4.47 µM | [10] 282 nM | [11] 355 nM | [12] 282 nM | [13] 251 nM | [14] 447 nM | [15] 239 nM | [16] 891 nM | [17] 316 nM | [18] 355 nM | [19] 316 nM | [20] 251 nM

CC(O)CO (stereo not given)
inactive: all assays above

O=C1C(=O)c2ncccc2-c2cccnc21
active: [1] 953 nM | [2] 1510 nM | [3] 1120 nM | [4] 2000 nM | [5] 7.94 µM | [6] 849 nM | [7] 1000 nM | [8] 631 nM | [9] 10 µM | [10] 1260 nM | [11] 891 nM | [12] 794 nM | [13] 794 nM | [14] 891 nM | [15] 1070 nM | [16] 3550 nM | [17] 2820 nM | [18] 1000 nM | [19] 1780 nM | [20] 794 nM

COC(=O)[C@H]1[C@H]2C[C@@H]3c4[nH]c5ccccc5c4CCN3C[C@H]2C[C@@H](OC(=O)c2cc(OC)c(OC)c(OC)c2)[C@@H]1OC
active: [1] 239 nM | [2] 135 nM | [3] 89.1 nM | [4] 316 nM | [5] 1.26 µM | [6] 135 nM | [7] 794 nM | [8] 100 nM | [9] 0.891 µM | [10] 199 nM | [11] 126 nM | [12] 316 nM | [13] 251 nM | [14] 447 nM | [15] 269 nM | [16] 251 nM | [17] 355 nM | [18] 398 nM | [19] 282 nM | [20] 178 nM

COc1ccc2c3c1O[C@H]1C[C@@H](O)C=C[C@@]31CCN(C)C2
inactive: all assays above

CCNC(=O)[C@@H]1CCCN1C(=O)[C@H](CCCN=C(N)N)NC(=O)[C@H](CC(C)C)NC(=O)[C@@H](Cc1c[nH]c2ccccc12)NC(=O)[C@H](Cc1ccc(O)cc1)NC(=O)[C@H](CO)NC(=O)[C@H](Cc1c[nH]c2ccccc12)NC(=O)[C@H](Cc1cnc[nH]1)NC(=O)[C@@H]1CCC(=O)N1
active: [1] 953 nM | [2] 1690 nM | [3] 3160 nM | [4] 1120 nM | [5] 8.91 µM | [6] 2390 nM | [7] 11200 nM | [8] 2240 nM | [9] 14.1 µM | [10] 4470 nM | [11] 3160 nM | [12] 7940 nM | [13] 2240 nM | [14] 3550 nM | [15] 3380 nM | [16] 2820 nM | [17] 6310 nM | [18] 4470 nM | [19] 8910 nM | [20] 3160 nM

O=S(=O)(O)c1ccc2c(N=Nc3ccc(S(=O)(=O)O)c4ccccc34)c(O)c(S(=O)(=O)O)cc2c1
inactive: all assays above

CCCC(=O)O[C@]1(C(=O)CCl)[C@H](C)C[C@@H]2[C@H]3CCC4=CC(=O)C=C[C@]4(C)[C@@]3(F)C(=O)C[C@@]21C
active: [1] 6750 nM | [2] 4260 nM | [3] 3160 nM | [4] 2510 nM | [5] 7.94 µM | [6] 2390 nM | [7] 2820 nM | [8] 3550 nM | [9] 10 µM | [10] 3160 nM | [11] 3980 nM | [12] 4470 nM | [13] 4470 nM | [14] 3550 nM | [15] 3010 nM | [16] 10000 nM | [17] 2820 nM | [18] 3160 nM | [19] 2510 nM | [20] 2000 nM

CCCCC/C=C\C/C=C\CCCCCCCC(=O)O
inactive: all assays above

Nc1ncnc2c1ncn2[C@@H]1O[C@H](COP(=O)(O)OP(=O)(O)OP(=O)(O)O)[C@@H](O)[C@H]1O
inactive: all assays above

CC1=C(/C=C/C(C)=C/C=C/C(C)=C/C=C/C=C(C)/C=C/C=C(C)/C=C/C2=C(C)C(=O)CCC2(C)C)C(C)(C)CCC1=O
inactive: all assays above

CCCC(=O)Nc1ncnc2c1ncn2C1OC2COP(=O)(O)OC2C1OC(=O)CCC (stereo not given)
inactive: all assays above

CCC(=O)NCCC1CCc2ccc3c(c21)CCO3 (stereo not given)
inactive: all assays above

C[C@@H]1CCC2[C@@H](C)[C@@H](O)O[C@@H]3O[C@@]4(C)CC[C@@H]1[C@@]23OO4 (stereo not given in full)
active: [1] 2.7 nM | [2] 2.4 nM | [3] 1 nM | [4] 0.9 nM | [5] 0.0009 µM | [6] 1.9 nM | [7] 2.8 nM | [8] 1 nM | [9] 10 µM | [10] 1.6 nM | [11] 1 nM | [12] 1 nM | [13] 1.4 nM | [14] 0.9 nM | [15] 2.7 nM | [16] 0.3 nM | [17] 2 nM | [18] 1 nM | [19] 1.1 nM | [20] 0.9 nM
